Sampled rows, rich in hits. Any-hit rate of the full collection: about 21%.
TDP1 cell noCPT: qHTS for Inhibitors of human tyrosyl-DNA phosphodiesterase 1 (TDP1): qHTS in cells in absence of CPT; Potency, µM (top dose mostly 46.2 µM), usual class: inhibitors; AID 686978, 2013; hit rate 15% among 420,000; DT40 Tdp1-/- hTDP1 cells, no CPT, ATP luminescence, 48 h; also: nearly all actives have a fitted effect of over 55% in size
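Growth of hTDP1-complemented DT40 Tdp1-knockout cells is measured by ATP luminescence after at least 48 hr compound exposure at 37 °C, with DMSO substituting for the 20 nM CPT used in the parallel screen.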
D3 antag: antagonists of human D3 dopamine receptor; P35462; D3R cells, DiscoveRx beta-arrestin luminescence, antagonist mode; hits give low values; max response, negative = inhibition, %; hit rate 2.5% among 360,000; AID 652054; in the data active = max response below about -50%; inconclusive = no clear call, values can overlap the other calls
Target sequence (P35462 whole entry, looked up): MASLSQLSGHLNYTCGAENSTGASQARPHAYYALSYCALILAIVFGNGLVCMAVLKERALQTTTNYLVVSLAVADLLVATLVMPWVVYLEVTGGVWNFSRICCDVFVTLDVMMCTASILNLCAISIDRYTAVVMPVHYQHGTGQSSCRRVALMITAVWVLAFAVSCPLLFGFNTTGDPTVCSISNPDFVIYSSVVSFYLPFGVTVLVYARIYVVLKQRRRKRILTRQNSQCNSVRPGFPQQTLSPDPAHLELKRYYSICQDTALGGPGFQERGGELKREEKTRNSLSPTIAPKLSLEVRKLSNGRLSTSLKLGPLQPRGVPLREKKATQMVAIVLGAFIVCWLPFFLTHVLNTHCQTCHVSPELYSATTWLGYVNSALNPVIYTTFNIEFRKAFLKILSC
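Cells plated overnight at 1500 cells/well, then exposed to library compounds with dopamine controls for 90 minutes at 37 degrees C. DiscoveRx reagent added for 30–60 minutes at room temperature; luminescence read, quantitative HTS format.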
ClpP mod: qHTS Assay for Activators of ClpP; ATP-dependent Clp protease proteolytic subunit (Bacillus subtilis (strain 168)), P80244; purified B. subtilis ClpP, FRET peptide cleavage, 20 min; Potency, µM (titrated, usually from 57.5 µM); hit rate 1.9% among 340,000; active = well fitted falling curve with a large enough effect; inconclusive = small, poorly fitted or top-dose-only effect; inactive = no such curve, though single readings can be large or run the other way; also: the source files actives as falling curves though it sought activators and does not explain the sign; nearly all actives have a fitted effect of over 65% in size
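FRET quenching reversal measured ClpP activation: 10 microg/mL B. subtilis ClpP at pH 8 with the FRET-FV decapeptide, read at 430 nm after 320 nm excitation. The 20-min minus 0-min signal was scaled between DMSO/no-enzyme wells and ADEP (5.8 microM final).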
IL1B secr inh: inhibitors of inflammasome signaling (IL-1 beta secretion) | THP-1 LPS/ATP IL-1B secretion, AlphaLISA, 16 h; hits give low values | activity change, % at 57.5 µM | hit rate 4.7% among 360,000 | AID 743279; in the data active = activity change below about -50%; inconclusive = mostly about -30% to -49%
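Secreted IL-1B measured by AlphaLISA bead assay after 16 h compound exposure of THP-1 cells; compounds (final up to 57.5 uM) added 1 h before LPS (250 ng/mL) and ATP (1.25 mM) stimulation; lower signal means less secretion.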
DRD3 agonist: activates the human D3 dopamine receptor | P35462 | D3R DiscoveRx beta-arrestin cells, luminescence, 90 min | max activation, % | hit rate 0.58% among 410,000 | AID 652048; in the data active = max activation above about 30%
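Cells at 1500/well, incubated overnight, then treated with pinned compounds (dopamine as control) for 90 min at 37 degrees C. DiscoveRx reagent added for 30 - 60 minutes at room temperature; luminescence read.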
TDP1 cell CPT: DT40-hTDP1 cell growth loss with CPT | chicken DT40 Tdp1-/-;hTDP1 cells + 20 nM CPT, ATP luminescence, 48 h | Potency, µM (series often up to 46.2 µM), actives largely listed as inhibitors | hit rate 12% among 420,000 | AID 686979; also: nearly all actives have a fitted effect of over 55% in size
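Cell growth measured by CellTiter-Glo luminescence after a minimum 48 h, 37 C compound exposure with 20 nM CPT in Tdp1-knockout DT40 cells stably expressing hTDP1, seeded 400/well; qHTS titration format.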
A number is an active result; n = inactive; u = inconclusive; x = no result given; [ ] = remark or other dose. Unless noted, calls follow the shape of the dose curve; as a rule, active = well fitted inhibition curve with a large enough effect; inconclusive = small, poorly fitted or top-dose-only effect; inactive = flat fitted curve, though single readings scatter.

SMILES	TDP1 cell noCPT	D3 antag	ClpP mod	IL1B secr inh	DRD3 agonist	TDP1 cell CPT
CCOc1ccc(NC(=O)Cn2ccn(-c3ccc(F)c(F)c3)c(=O)c2=O)cc1	n	x	n	x	n	n
COc1ccc([C@H]2/C=C\CN(C(=O)[C@H](Cc3ccccc3)NC(=O)OCC3c4ccccc4-c4ccccc43)CC(=O)N2Cc2ccc(F)cc2)cc1	u	n	n	n	n	21µM
CCOc1ccccc1NC(=O)COC(=O)C(Cc1ccccc1)NC(=O)c1ccco1 (stereo unspecified)	n	n	n	n	n	n
COc1cccc(CNc2nc3cc(-c4ccc(OC)cc4C)sc3c(=O)n2C)c1	u	n	u	n	n	u
CC[C@H](C)[C@H](NC(=O)[C@H](C)NC(=O)[C@H](CC(N)=O)NC(=O)[C@H](CCCCN)NC(=O)[C@H](Cc1ccccc1)NC(=O)[C@H](CC(C)C)NC(=O)[C@@H](NC(=O)[C@@H](NC(=O)[C@H](CC(C)C)NC(=O)[C@@H]1CCCN1C(=O)[C@@H](NC(=O)[C@H](CCC(N)=O)NC(=O)[C@H](CO)NC(=O)[C@H](CCCCN)NC(=O)[C@H](CCC(=O)O)NC(=O)[C@H](CO)NC(=O)[C@@H](NC(=O)[C@H](CCSC)NC(=O)[C@H](Cc1ccccc1)NC(=O)CNC(=O)CNC(=O)[C@@H](N)Cc1ccc(O)cc1)[C@@H](C)O)[C@@H](C)O)C(C)C)[C@@H](C)O)C(=O)N[C@H](C(=O)N[C@@H](CCCCN)C(=O)N[C@@H](CC(N)=O)C(=O)N[C@@H](C)C(=O)N[C@@H](Cc1ccc(O)cc1)C(=O)N[C@@H](CCCCN)C(=O)N[C@@H](CCCCN)C(=O)NCC(=O)N[C@@H](CCC(=O)O)C(=O)O)[C@@H](C)CC	n[4.12 µM]	x	x	x	x	n[4.12 µM]
COC(=O)c1ccccc1NC(=O)CN1CCN(c2ccccn2)CC1	n	n	x	n	n	n
O=C1c2ccccc2C(=O)c2[nH]c(=O)[nH]c21	1.8µM	u	x	u	n	2.1µM
CC(NC(=O)c1cc([N+](=O)[O-])cc([N+](=O)[O-])c1)C1CC2CCC1C2 (stereo unspecified)	u	n	x	n	n	n
Nc1nc2c(ncn2[C@@H]2O[C@H](CNCc3ccccc3)[C@@H](O)[C@H]2O)c(=O)[nH]1	u	n	n	n	n	n
COC(=O)c1c(-c2cccs2)csc1NC(=O)CN1CCOCC1	u	n	n	u	n	n
COC(=O)[C@]12CCCCC=C1N(CCC1=CCCCC1)C(=O)[C@H](CC(=O)N1CCCC1)C2	16µM	n	n	n	n	u
COc1cccc(-c2nn(-c3ccccc3)cc2CN(C)C(C)c2ccncn2)c1 (stereo unspecified)	u	n	x	n	n	n
CC(=O)Nc1ccc2nc(NC(=O)CS(=O)(=O)c3ccccc3)sc2c1	n	n	n	n	n	n
CC(C)C[C@H](NC(=O)c1[nH]cnc1C(=O)N[C@@H](C)C(=O)OC(C)(C)C)C(=O)OCc1ccccc1	16µM	u	n	n	n	u
COc1cc(-c2cc(C(=O)Nc3cc(S(=O)(=O)N4CCOCC4)ccc3C)c3ccccc3n2)cc(OC)c1OC	11.6µM	n	u	n	n	16.4µM
S=C(Nc1ccccc1)Nc1nc2ccccc2n1CCOc1ccc(Cl)cc1	16µM	n	n	-88	n	21µM
COC(=O)/C=C1\NCCNC1=O	n	n	n	n	n	n
Cc1ccc(NC(=O)CN(C)C(=O)c2ccc(C(F)(F)F)cc2)cc1	n	n	n	n	n	n
O=S(=O)(c1ccccc1)c1nnn2c1nc(NCc1ccccc1)c1cc(Cl)ccc12	u	x	u	x	n	18µM
Cn1ccc(C(=O)N/N=C/c2ccncc2)n1	n	n	n	n	n	n
Cc1cc(NC(=O)C(C)SCC(=O)Nc2nnc(CC(C)C)s2)no1 (stereo unspecified)	n	n	n	n	n	n
COC(=O)C1=C(C)NC(C)=C(C(=O)OC)C1c1ccc(-c2cccc([N+](=O)[O-])c2)o1	u	n	n	u	n	u
CCn1c(=O)n(-c2ccc3c(c2)OCO3)c2nc(-c3cc(OC)ccc3OC)nc(C(N)=O)c21	n	x	n	x	n	n
O=[N+]([O-])c1cccc(C2NCC(c3ccccc3Cl)c3c2[nH]c2ccccc32)c1 (stereo unspecified)	u	-64	n	-63	n	u
COc1ccc(OC)c(S(=O)(=O)Nc2ccc3c(c2)C(=O)OC3)c1	8.2µM	n	x	n	n	12µM
CCOC(=O)C1CCN(c2ccccc2CN2CCN(c3ccccc3OCC)CC2)CC1	u	-75	n	n	n	u
Cc1noc(C)c1CSc1nnc(-c2ccccc2F)n1CCc1ccccc1	u	n	u	n	n	18µM
Cn1c(C(O)c2ccc3c(c2)OCO3)nc2ccccc21 (stereo unspecified)	u	u	n	n	n	16µM

Bioassay records: PubChem, National Center for Advancing Translational Sciences (NCATS)
